# About 83,000 compounds went through this panel and 20% of them were active in at least one assay; those are over-represented in the sample as a whole.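 Percent growth is the endpoint: 0 to 100 indicates growth inhibition (40 means 60% inhibition), 0 means no net growth, and negative values indicate cell death.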 Unmarked numbers belong to inactive results. The source made the active and inactive calls. The calls were made as follows: active = growth percent below 10; inactive = the rest.
# Experiments:
# Experiment in all cases: NCI-60 one-dose screen, 48 h (100 = growth as untreated, 0 = no growth, -100 = all killed)
# SK-MEL-2 melanoma = conditions: 10 µM unless noted
# EKVX NSCLC = conditions: 10 µM unless noted
# SN12C renal = conditions: 10 µM unless noted
# UO-31 renal = conditions: 10 µM unless noted
# TK-10 renal = conditions: 10 µM unless noted
# ACHN renal = conditions: 10 µM unless noted
# CAKI-1 renal = conditions: 10 µM unless noted
# A498 renal = conditions: 10 µM unless noted
# CCRF-CEM leukemia = conditions: 10 µM unless noted
# MOLT-4 leukemia = conditions: 10 µM unless noted
# SR leukemia = conditions: 10 µM unless noted
# RPMI-8226 leukemia = conditions: 10 µM unless noted
# OVCAR-8 ovarian = conditions: 10 µM unless noted
# OVCAR-5 ovarian = conditions: 10 µM unless noted
# OVCAR-4 ovarian = conditions: 10 µM unless noted
# SK-OV-3 ovarian = conditions: 10 µM unless noted
# IGROV1 ovarian = conditions: 10 µM unless noted
# OVCAR-3 ovarian = conditions: 10 µM unless noted
# HS 578T breast = conditions: 10 µM
# NCI/ADR-RES ovarian = conditions: 10 µM unless noted
Structure (SMILES),growth (SK-MEL-2 melanoma),growth (EKVX NSCLC),growth (SN12C renal),growth (UO-31 renal),growth (TK-10 renal),growth (ACHN renal),growth (CAKI-1 renal),growth (A498 renal),growth (CCRF-CEM leukemia),growth (MOLT-4 leukemia),growth (SR leukemia),growth (RPMI-8226 leukemia),growth (OVCAR-8 ovarian),growth (OVCAR-5 ovarian),growth (OVCAR-4 ovarian),growth (SK-OV-3 ovarian),growth (IGROV1 ovarian),growth (OVCAR-3 ovarian),growth (HS 578T breast),growth (NCI/ADR-RES ovarian)
Nc1n[nH]c2ccc([C@@H]3Nc4c(F)cc5[nH]ncc5c4[C@H]4C5CCC(C5)[C@@H]34)cc12 (stereo not given in full),53.7%,31.7%,22.6%,28.2%,61%,22.7%,17.3%,-28.6% (active),18.1%,22.9%,42.8%,21.3%,22%,30.8%,29.4%,39.1%,20.9%,-16.7% (active),20.9%,13.8%
Oc1c(-c2cc(C(F)(F)F)[nH]n2)cc(Cl)c(OCc2ccc(Cl)cc2)c1-c1ccc(Cl)c(C(F)(F)F)c1,-40.9% (active),4.67% (active),5.54% (active),-27.6% (active),7.21% (active),0.909% (active),-15.7% (active),-51.1% (active),5.04% (active),-14.8% (active),15.2%,-27.9% (active),9.67% (active),30.3%,19%,6.29% (active),19.8%,10.5%,5.31% (active),9.38% (active)
COc1cc2c(cc1C)NC(=O)/C2=C\c1c[nH]c2ccccc12,76.4%,74.5%,67.8%,27.6%,83.7%,61.8%,10.6%,78.5%,53.6%,24.4%,46.4%,59.7%,69.3%,75.3%,64.8%,97.4%,-6.11% (active),65.9%,75.2%,77%
COc1c(B(O)O)cccc1-c1nc2c(F)cc3n[nH]c(C)c3c2c2c1CCCC2,-10.3% (active),34.8%,19.3%,-2.78% (active),-2.49% (active),8.08% (active),0.215% (active),-53.6% (active),17.7%,28.7%,42%,6.03% (active),17.3%,8.74% (active),43.7%,-1.49% (active),16.3%,9.19% (active),9.55% (active),36.4%
Cc1cc(C)cc(NC(=O)Cn2nncc2CN2C(=O)CSC2=O)c1,106%,90.3%,103%,99.7%,99.8%,99.6%,95.2%,118%,113%,105%,118%,110%,101%,110%,106%,92.5%,110%,110%,89.5%,96.3%
CCOCC(O)(c1ccc(Cl)cc1)c1ccc(Cl)cc1,102%,94.1%,105%,91.3%,110%,98.7%,88.2%,112%,96.1%,88.7%,100%,107%,103%,84.4%,112%,105%,101%,112%,109%,99.7%
O=C(NC1CC1)c1ccc(-c2nc3ccc4[nH]ncc4c3c3c2CCCC3)cc1,2.88% (active),55.6%,48.4%,25.9%,8.68% (active),17.1%,0.658% (active),-5.47% (active),29.7%,38.8%,32.2%,50.5%,38.8%,75.2%,61.6%,-7.43% (active),22.7%,58%,4.47% (active),72.1%
C#CC[C@@H]1C[C@]2(C)[C@H]3CC[C@@H]4[C@H]5C(C(=C)C)CC[C@]5(C(=O)NCCN(CCN)CCN)CC[C@@]4(C)[C@]3(C)CC[C@H]2C(C)(C)[C@H]1OC(C)=O (stereo not given in full),112%,31%,87.8%,74.7%,95%,91.3%,56.3%,128%,22.5%,31.1%,-0.547% (active),58.3%,72.1%,63.3%,21.7%,105%,98%,48.7%,115%,95.4%
COc1ccc2[nH]c(O)c(/C=c3/ccc4c(c3)N=C(c3ccc(C(F)(F)F)cc3)N=4)c2c1,104%,82.4%,79.9%,91.3%,131%,78%,55.6%,71.7%,23.2%,48%,62.6%,77.1%,87.1%,113%,80.5%,112%,55.2%,77.5%,72.8%,84.7%
O=C(Cn1nncc1CN1C(=O)CSC1=O)Nc1ccc(F)cc1,101%,92.6%,98.3%,87.6%,97.9%,97.9%,96.4%,76.4%,97.4%,105%,124%,104%,108%,107%,103%,90.8%,102%,107%,97.6%,97.6%
COc1cccc(/C=N/N=C(N)N)c1,107%,102%,95.2%,82.6%,113%,100%,104%,78%,108%,115%,93%,104%,100%,89.7%,91.5%,111%,107%,105%,113%,103%
CN1CCN(Cc2ccc(NC(=O)c3ccc(C#N)c(C#Cc4cnc(N)c5ncccc45)c3)cc2C(F)(F)F)CC1,72.4%,96.6%,86.3%,-81.8% (active),76.9%,-56.4% (active),94.1%,89.5%,27%,59.6%,9.25% (active),69.7%,12.6%,18%,75.2%,97.6%,55.3%,102%,68.2%,94%
COC(=O)CNS(=O)(=O)c1ccc2c(c1)Cc1cc(S(=O)(=O)NCC(=O)OC)ccc1-2,108%,99.6%,97.5%,87.1%,107%,102%,92.1%,106%,104%,99.8%,102%,103%,97.3%,103%,102%,97.7%,96.5%,102%,95.7%,105%
C#CC[C@@H]1C[C@]2(C)[C@H]3CC[C@@H]4[C@H]5C(C(=C)C)CC[C@]5(C(=O)NCCCCN)CC[C@@]4(C)[C@]3(C)CC[C@H]2C(C)(C)[C@H]1OC(C)=O (stereo not given in full),61%,90.1%,-82.9% (active),-97.1% (active),-92.9% (active),-98.3% (active),-98.8% (active),108%,-11% (active),-21.3% (active),-7.19% (active),-39.1% (active),-47.5% (active),-87.3% (active),-61.8% (active),111%,-59% (active),-87.3% (active),-26.2% (active),-53.4% (active)
C#CC[C@@H]1C[C@]2(C)[C@H]3CC=C4[C@H]5[C@@H](C)[C@H](C)CC[C@]5(C(=O)NCCCCN)CC[C@@]4(C)[C@]3(C)CC[C@H]2C(C)(C)[C@H]1OC(C)=O,101%,96%,73.8%,59.4%,97.7%,89.5%,50.5%,118%,30%,14.9%,-19.2% (active),5.75% (active),63.7%,108%,68.3%,109%,74.8%,55.6%,102%,86.1%
